PubChem BioAssay (Tox21)
Unmarked numbers belong to inactive results. Calls of active or inactive are those of the source. Calls follow the shape of the dose curve; as a rule, active = well fitted inhibition curve with a large enough effect in the repeat runs (not every such curve was filed as active); inconclusive = weak or mixed curves; inactive = flat fitted curve, though single readings scatter.

Target: Thyrotropin-releasing hormone receptor (Homo sapiens) (UniProt P34981)
Experiment: qHTS assay to identify small molecule antagonists of the thyrotropin-releasing hormone receptor (TRHR) signaling pathway (AID 1346877)
Conditions: TRHR-HEK293, TRH-induced calcium fluorescence, antagonist mode; series mostly up to 51.3 µM; activity, negative = inhibition: at the top concentration
From the text: National Center for Advancing Translational Sciences [NCATS]
NIH Chemical Genomics Center [NCGC]
U.S. Environmental Protection Agency [EPA]
National Institutes of Environmental Health Sciences [NIEHS]
National Toxicology Program [NTP]
U.S. Food and Drug Administration [FDA]
Thyrotropin-releasing hormone (TRH) receptor (TRHR) is a G-protein-coupled receptor which binds the tripeptide thyrotropin releasing hormone. TRHR is found in the brain and, when bound by TRH, acts (through phospholipase C) to increase intracellular inositol trisphosphate. It plays a crucial role in the anterior pituitary where it controls the synthesis and secretion of thyroid stimulating hormone and prolactin. The TRHR-Hek293 assay is a cell-based assay, and it has the potential to screen G protein-coupled receptors. A compound/drug can either activate (agonist) or suppress (antagonist) GPCRs that can be monitored by levels of intracellular calcium. In this assay, the Tox21 10K compound library was screened to identify potential TRHR antagonists.
Tox21 Assay Protocol Summary:
The TRHR-Hek293 cells were dispensed at 1500cells/4uL/well in 1536-well black-clear bottom plates using a Multidrop dispenser. After the assay plates were incubated at a 37 C/5% CO2 incubator for 18 hours, 4 uL of Dye-Loading Solution was added to each well. The plates were incubated at 37 C for 2 hours. For agonist mode, 23 nL of compounds dissolved in DMSO, positive controls or DMSO only was transferred to the assay plate by a pin tool. The fluorescence intensity in the plates was measured using FDSS 7000EX kinetic plate reader for 3 min at 1 sec intervals. For antagonist mode, 23 nL of compounds dissolved in DMSO, positive controls or DMSO only was transferred to the assay plate by a pin tool. After 5 min incubation at room temperature, 1 uL of TRH was added on the top of the cell/compound mixtures to achieve a final agonist concentration of 1 nM. The fluorescence intensity in the plates was measured using FDSS 7000EX kinetic plate reader for 3 min at 1 sec intervals. Each test compound was measured at 15 concentrations and in triplicates.
% is scaled to controls: 0 for no effect and ±100 for the full control effect.

Sequence of Thyrotropin-releasing hormone receptor (Homo sapiens) (P34981 whole entry, looked up): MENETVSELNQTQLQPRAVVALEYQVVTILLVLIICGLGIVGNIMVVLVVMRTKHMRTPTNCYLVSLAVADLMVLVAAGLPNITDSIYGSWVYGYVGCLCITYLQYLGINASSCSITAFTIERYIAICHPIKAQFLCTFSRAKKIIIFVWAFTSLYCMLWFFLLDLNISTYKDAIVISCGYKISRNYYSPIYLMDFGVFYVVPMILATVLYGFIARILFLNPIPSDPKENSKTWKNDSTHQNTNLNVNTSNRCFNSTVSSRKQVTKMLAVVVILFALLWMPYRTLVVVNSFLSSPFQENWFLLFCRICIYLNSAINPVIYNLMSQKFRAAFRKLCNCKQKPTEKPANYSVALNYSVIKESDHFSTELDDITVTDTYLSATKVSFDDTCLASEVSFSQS

| SMILES | activity, negative = inhibition | Potency |
| --- | --- | --- |
| CC1CC(CC2CCC(N)C(C)C2)CCC1N (stereo not given) | -6.8% | – |
| C=CC(=O)NCNC(=O)C=C | 0.348% | – |
| CCCCCCC#N | -0.181% | – |
| CCOC(=O)COc1cc(-c2nn(C)c(OC(F)F)c2Cl)c(F)cc1Cl | -1.71% | – |
| OCCCBr | -8.43% | – |
| Clc1ccc(C(OCCN2CCCCC2)c2ccccc2)cc1 (stereo not given) | -0.0634% [at 23.6 µM] | – |
| CCOC(=O)CBr | -0.0013% | – |
| N#CCC#N | 3.1% | – |
| CCOP(=S)(OCC)SCn1nnc2ccccc2c1=O | -4.33% | – |
| CCCCN=C=O | 0.194% | – |
| S=C=NCc1ccccc1 | 2.02% | – |
| C/C(=C\c1ccccc1)[N+](=O)[O-] | -1.53% | – |
| COc1nn(CSP(=S)(OC)OC)c(=O)s1 | -0.642% | – |
| CC(=O)c1cc2c(cc1C)C(C)(C)C(C)CC2(C)C (stereo not given) | -3.07% | – |
| CC1(C)CCC(Cc2ccc(Cl)cc2)C1(O)Cn1cncn1 (stereo not given) | -8.81% | – |
| N#Cc1ccc(Cl)cc1 | 0.452% | – |
| NNC(=O)c1cccnc1 | 0.534% | – |
| COP(=O)(OC)O/C(=C/Cl)c1cc(Cl)c(Cl)cc1Cl | -18.5% | – |
| CCOc1nc(F)cc2nc(S(=O)(=O)Nc3c(Cl)cccc3Cl)nn12 | -4.33% | – |
| c1cc2ccc3cccc4ccc(c1)c2c34 | 2.06% | – |

| SMILES | activity, negative = inhibition | Potency |
| --- | --- | --- |
| CC(Cl)C(C)Cl (stereo not given) | 2.26% | – |
| C[C@H]1CNCCc2ccc(Cl)cc21 | 0.354% [at 23.6 µM] | – |
| O=S1(=O)OC(c2cc(Br)c(O)c(Br)c2)(c2cc(Br)c(O)c(Br)c2)c2ccccc21 | 10.2% | – |
| NS(=O)(=O)C(F)(F)C(F)(F)C(F)(F)C(F)(F)C(F)(F)C(F)(F)C(F)(F)C(F)(F)F | 2.27% | – |
| Cc1ccc(N)cc1C | 0.95% | – |
| Nc1nc(N)nc(N)n1 | -1.44% | – |
| COC(=O)C(Cl)C(=O)OC | 2.38% [at 23.6 µM] | – |
| CCCCOC(=O)c1ccccc1C(=O)OCc1ccccc1 | – | inactive |
| CN1C[C@H](CNC(=O)OCc2ccccc2)C[C@@H]2c3cccc4c3c(cn4C)C[C@H]21 | -0.547% [at 23.6 µM] | – |
| c1ccc(C2CC2)c(OCC2=NCCN2)c1 | 4.94% [at 23.6 µM] | – |
| COc1cc(CC(C)N)cc2c1OCO2 (stereo not given) | 5.28% | – |
| O=C(NC(=O)c1c(F)cccc1F)Nc1cc(Cl)c(Oc2ncc(C(F)(F)F)cc2Cl)c(Cl)c1 | -5.63% | – |
| O=C=Nc1ccc(Cl)cc1 | 0.197% | – |
| C=C(C#N)CCC#N | -3.39% | – |
| Clc1cccc2ccccc12 | -1.91% | – |
| Clc1cc(C(Cl)(Cl)Cl)cnc1Cl | -9.42% | – |
| Cc1ccccc1CCl | -2.83% | – |
| O=[N+]([O-])c1ccccc1CCl | -5.74% | – |
| CNP(=O)(OC)Oc1ccc(C(C)(C)C)cc1Cl (stereo not given) | -6.49% | – |
| C=CC(C)=O | 1.89% | – |
